GDH-TPI counter – inhibits GDH-TPI coupling enzymes, artifact for Mtb FBA screen; inhibition, % at 4.8 µM; actives 1.2% (n = 360,000); GDH-TPI coupled enzyme counterscreen, NADH absorbance; in the data active = inhibition above about 30%;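 also: 0% = DMSO wells and 100% = wells lacking the enzyme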
Mtb UGM inh – blocks M. tuberculosis UGM enzyme; actives 0.06% (n = 320,000); purified UGM, fluorescence polarization probe displacement; inhibition, % at 10 µM; in the data active = inhibition above about 10%, passing the limit was not always enough; inconclusive = no clear call, values can overlap the other calls
Target sequence (P9WIQ1 whole entry, looked up): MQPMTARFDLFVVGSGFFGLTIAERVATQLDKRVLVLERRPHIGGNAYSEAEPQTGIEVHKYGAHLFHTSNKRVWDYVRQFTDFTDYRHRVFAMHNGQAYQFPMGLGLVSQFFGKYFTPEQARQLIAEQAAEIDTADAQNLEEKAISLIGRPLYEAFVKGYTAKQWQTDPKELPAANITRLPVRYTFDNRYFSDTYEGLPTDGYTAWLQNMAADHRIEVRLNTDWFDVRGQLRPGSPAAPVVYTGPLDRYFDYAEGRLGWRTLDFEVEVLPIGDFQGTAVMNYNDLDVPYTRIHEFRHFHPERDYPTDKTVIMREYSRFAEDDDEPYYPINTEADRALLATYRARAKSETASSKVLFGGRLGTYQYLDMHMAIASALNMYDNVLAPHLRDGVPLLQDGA
Rv3671c inh – inhibitors of M. tuberculosis serine protease Rv3671c | actives 0.048% (n = 320,000) | inhibition, % at 5.96 µM | P9WHR9 | AID 2606; in the data active = inhibition above about 38%;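 also: extracellular domain of Rv3671c used as enzyme; 0% = enzyme with DMSO and 100% = no enzyme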
Mtb bLac sens – beta-lactam sensitization of Mtb H37Rv. M. tuberculosis H37Rv growth with meropenem, percent inhibition. inhibition, % at 25 µM. actives 0.27% (n = 330,000). AID 434955; call rule not given here;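 also: growth measured after seven days incubation then overnight dye step; 0% = bacteria only wells and 100% = bacteria with antibiotic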
FadD28 FP inh – M. tuberculosis FadD28 bisubstrate binding inhibition; FadD28 bisubstrate probe binding, fluorescence polarization; inhibition, % at 12.5 µM; actives 0.22% (n = 360,000); in the data active = inhibition above about 8.5%, passing the limit was not always enough; inconclusive = no clear call, values can overlap the other calls
Mtb FBA inh – inhibitors of M. tuberculosis fructose-bisphosphate aldolase | P9WQA3 | purified M. tuberculosis FBA, fluorescence read-out | inhibition, % at 1 µM | actives 2.3% (n = 360,000); in the data active = inhibition above about 27%;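 also: 0% = vehicle and 100% = reference inhibitor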
Numbers without * were called inactive; ? = inconclusive; / = no result shown; + = active, no number. Compounds with a hit are over-represented: about 3.7% of the library has one in this group of screens.

SMILES	GDH-TPI counter	Mtb UGM inh	Rv3671c inh	Mtb bLac sens	FadD28 FP inh	Mtb FBA inh
O=C(C(=O)N1CCOCC1)c1cn(Cc2ccc(F)cc2)c2ccccc12	32*	0	-3	-1	-1	-4
COc1ccc(C2=NN(C(=O)CSc3nc(=O)n4cccc(C)c4n3)C(c3ccc(C)cc3)C2)cc1 (configuration not stated)	13	3	-11	5	-2	-2
O=C(COC(=O)c1cccnc1Cl)NC(=O)c1ccc(OC(F)F)cc1	-6	4	3	0	-1	1
CC(C)n1c(=S)[nH]c2ccccc2c1=O	0	-1	-7	25	-3	-1
NC(=O)COc1ccc2cc(-c3ccc(F)cc3)c(=O)oc2c1	18	-2	2	3	0	+
Cc1cccc2[nH]c(-c3ccc(NC(=O)c4ccco4)cc3)nc12	58*	3	-22	-6	-27	-2
COc1ccc(OC)c(/C=N/NC(=O)c2cc3c(OC)c(OC)ccc3[nH]2)c1	35*	0	14	1	-2	1
COc1cc2sc3cc(NCCCN4CCOCC4)ccc3c(=O)c2cc1OC	24	1	-11	81	-21	34*
N#C/C(=C\c1ccc(O)c(O)c1)C(=O)NCCc1ccccc1	11	-2	2	-2	11*	-16
Nc1ccc(C(=O)N/N=C/c2cn(Cc3ccccc3)c3ccccc23)cc1	37*	0	/	7	0	1
Cc1ccc(S(=O)(=O)CCC(=O)OCC(=O)Nc2cccc(S(=O)(=O)N3CCCCC3)c2)cc1	16	/	/	/	2	3
O=C(CCC(=O)N1CCOCC1)c1ccc(F)cc1	-8	-2	4	-5	-4	-3
COc1ccc(C2=NN(C(=O)CCC(=O)O)C(c3cccs3)C2)cc1 (configuration not stated)	5	-1	-1	0	-3	7
N=c1c(C(=O)NCc2ccc3c(c2)OCO3)cc2c(=O)n3ccccc3nc2n1Cc1cccnc1	5	-1	-5	-4	-5	3
O=C(Cc1cccs1)N/N=C/C=C/c1ccccc1[N+](=O)[O-]	16	-1	-6	-14	-3	-1
CCOCCCNC(=O)/C(C#N)=C/c1cc(Br)c(O)c(Br)c1	44*	/	/	/	0	3
Cc1noc(C)c1C(=O)N1CCC1(C)C(=O)NS(=O)(=O)c1cccc(OC(F)F)c1 (configuration not stated)	4	/	/	/	-2	0
Cc1cccc(S(=O)(=O)c2c(N)n(/N=C/c3ccccc3)c3nc4ccccc4nc23)c1	7	3	8	0	-1	-2
O=[N+]([O-])c1cccc(-c2ccc(/C=N/NC(=S)Nc3ccccc3)o2)c1	34*	-3	22	77	0	1
COCCNC(=O)c1cnn2c(C(F)F)cc(-c3ccc(C)cc3)nc12	8	0	-2	5	-3	6
Nc1cc(C(=O)N2CCN(c3cccc(Cl)c3)CC2)ccc1N1CC2CC(C1)c1cccc(=O)n1C2 (configuration not stated)	4	/	/	/	1	1
CCCC(CC)Sc1nc2c([nH]1)c(=S)n(C)c(=O)n2C (configuration not stated)	20	/	/	/	1	4
O=S1(=O)C[C@@H](N2CCN(c3ccccn3)CC2)[C@H](COCc2ccccc2)N1	10	/	/	/	-2	6
Cc1ccc(C(=O)N/N=C\c2ccc(Br)o2)o1	58*	0	-4	-6	-1	-3
Cc1ccc2nc3c(cc(C(=O)NCc4ccccc4)c(=N)n3CCCn3ccnc3)c(=O)n2c1	11	/	/	/	-1	131*
SMILES	GDH-TPI counter	Mtb UGM inh	Rv3671c inh	Mtb bLac sens	FadD28 FP inh	Mtb FBA inh
COc1ccc(/C=N/NC(=O)c2nc(-c3ccccc3)cc(-c3ccccc3)n2)cc1	32*	-6	-36	56	-4	1
CCN(CC(=O)Nc1ccc(OC)cc1)C(=O)C1CC(=O)N(Cc2ccccc2)C1 (configuration not stated)	-4	/	/	/	-1	2
CC/C(=N\NC(=O)c1ccccc1Cl)c1c(O)n(C2CCCCC2)c(=O)[nH]c1=O	34*	-2	6	-1	5	-3
CCOC(=O)/C=c1/s/c(=C/c2ccc3cc(OC)ccc3c2)c(=O)n1CC(=O)NCC1CCCO1 (configuration not stated)	1	/	/	/	-1	5
O=C(C[C@H]1C[C@H](C(=O)N2CCOCC2)[C@@]2(CCC3CCCC3)c3[nH]c4cc(-c5ccco5)ccc4c3CCN2C1=O)NCCN1CCOCC1	12	/	/	/	-1	41*
CCOC(=O)c1sc(/N=C/N(C)C)nc1C	31*	0	2	2	-5	-2
C(=N\Nc1ncnc2sc3c(c12)CCC3)/c1cccs1	33*	2	3	100	0	3
Cc1cc(C)cc(NC(=O)Nc2cccnc2)c1	6	-2	/	0	-4	-2
COc1cc2c(cc1OC)-c1cc(OCc3ccccc3Cl)nc(=O)n1CC2	29	-1	-1	?	0	99*
CCOc1ccc(/C=N/NC(=O)c2cc3c(OC)cc(OC)c(OC)c3[nH]2)cc1	34*	1	22	0	1	1
O=C(COC(=O)c1c(F)cccc1Cl)NCC1CCCCC1	3	2	-5	-9	/	2
CN1/C(=C/C=N/n2cnnc2)C(C)(C)c2ccccc21	45*	-2	-12	1	-4	3
COc1cc(CC(=O)N2CCN(S(=O)(=O)c3ccc(C(C)C)cc3)CC2)cc(OC)c1OC	2	/	/	/	-2	-1
c1ccc(-c2nc3ccccc3nc2N2CCOCC2)cc1	15	-3	5	3	-1	15
O=c1c(=O)n(CCO)n(CCO)c(=O)n1CCO	4	/	/	/	-1	0
O=C(NCc1ccccc1CN1CCOCC1)c1ccc(-n2cccn2)cc1	10	1	-2	0	0	4
Cc1ccc(S(=O)(=O)N2CCC(C(=O)OCC(=O)N(C)C3CCCCC3)CC2)cc1C	7	2	-8	-7	1	3
CC(=O)NC(c1ccc(F)c(F)c1)c1nc(-c2ccncc2)cs1 (configuration not stated)	1	/	/	/	-3	-3
COP(=O)(OC)c1nc(-c2cccc3ccccc23)oc1N1CCCCC1	10	-1	2	6	-1	+
O=[N+]([O-])c1ccc2c3n([n+]([O-])c2c1)CCN=C3c1ccc(Cl)cc1	8	-1	5	67	-4	-1
COc1ccc(-c2nnc(Nc3nc4c(OC)cccc4s3)o2)cc1	63*	0	-11	?	-3	10
COCCn1c(-c2cccs2)nc2nc3ccccc3nc21	19	1	13	-6	-3	+
COc1cc(/C=C(\C#N)C(=O)Nc2cccc(C(=O)O)c2)ccc1OCc1ccc(F)cc1	36*	6	-2	8	-16	0
O=C(/C=C\c1cccs1)c1c(O)ccc2ccc(=O)oc12	36*	0	4	89	-4	-7
CC(=O)/C(=C/Nc1ccc(Oc2ccccc2)cc1)c1ccccc1	7	2	0	87	-4	0
N#Cc1nc(-c2ccccc2F)oc1N1CCN(C(=O)c2ccco2)CC1	12	0	-2	-17	-4	115*
COc1ccc(OC)c(/C=N\NC(=O)c2ccc(-c3ccccc3)cc2)c1	10	-2	/	3	0	8
CN(Cc1ccccc1)C(=O)c1ccc(NC(=O)Cc2ccc(NC(=O)C3CCN(C(=O)c4ccccc4)CC3)cc2)cc1	2	/	/	/	-1	1
CC1(C)CCCN(C(=O)c2coc(=O)c(Br)c2)C1	7	/	/	/	-1	51*

Bioassay records (PubChem BioAssay)
